# PDI turbidity: inhibitors of human PDI, primary screen, biochemical, turbidity, single point, plate reader | PDI insulin aggregation turbidity, A650, 90 min | Protein disulfide-isomerase (Homo sapiens), P07237 | inhibition, % at 10 µM | AID 588391, 2011 | 0.052% of 350,000 active;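 active means mean inhibition across replicates of 30% or more, whatever share of single replicates reach that level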
# CendR NRP1 mod: modulators of CendR peptide binding to NRP-1, primary screen, biochemical, fluorescence polarization, uHTS; FAM-RPARPAR peptide binding to NRP-1; Neuropilin-1 (Homo sapiens), O14786; inhibition, % at 25 µM; AID 602438, 2012; 0.85% of 360,000 active;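 active means inhibition or corrected inhibition above about 18%, plus a signal ratio from 0.5 to 1.5, limit read from the data, passing the limit was not always enough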
# ERp5 block: inhibitors of ERp5-driven insulin aggregation, primary screen, biochemical, turbidity, absorbance 650 nm, single point; 90 min; 0.05% of 350,000 active; Protein disulfide-isomerase A6 (Homo sapiens), Q15084; inhibition, % at 9.99 µM; AID 651711, 2012;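 active means mean replicate inhibition above about 25%, with every replicate also reaching it, limit read from the data, passing the limit was not always enough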
# Target sequence (Q15084 whole entry, looked up): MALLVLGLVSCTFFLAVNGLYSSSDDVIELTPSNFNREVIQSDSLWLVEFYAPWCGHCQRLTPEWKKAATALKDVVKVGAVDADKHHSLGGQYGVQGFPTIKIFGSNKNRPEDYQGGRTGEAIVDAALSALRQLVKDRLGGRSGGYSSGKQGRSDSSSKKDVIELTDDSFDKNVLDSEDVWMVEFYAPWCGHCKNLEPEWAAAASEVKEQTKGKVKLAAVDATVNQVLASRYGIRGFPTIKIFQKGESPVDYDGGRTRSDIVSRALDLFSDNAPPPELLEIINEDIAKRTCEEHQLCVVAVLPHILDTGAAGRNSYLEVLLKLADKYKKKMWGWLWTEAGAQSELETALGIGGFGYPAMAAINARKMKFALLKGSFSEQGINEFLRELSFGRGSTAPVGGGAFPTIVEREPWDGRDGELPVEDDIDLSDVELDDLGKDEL
# PglD DTNB: C. jejuni PglD acetyltransferase inhibitors, primary screen, biochemical, DTNB colorimetric, single point | UDP-N-acetylbacillosamine N-acetyltransferase PglD (Campylobacter jejuni) | purified PglD enzyme, DTNB colorimetric CoA detection | inhibition, % at 12.5 µM | 0.098% of 360,000 active | AID 602405, 2012; in the data active means inhibition above about 16%, passing the limit was not always enough
# ARNT-TACC3 inh: disruptors of ARNT/TACC3 protein interaction, primary screen, biochemical, AlphaScreen, single concentration; AlphaScreen His-ARNT PAS-B/GST-TACC3 binding, luminescence; TACC3 fragment carries E629A point mutation; Transforming acidic coiled-coil-containing protein 3 (Homo sapiens), Q9Y6A5; 0.66% of 390,000 active; inhibition, % at 9.99 µM;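 active means mean inhibition of replicates at least 50% and at least half of replicates each reaching 50%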
# ALR H2O2 inh: inhibitors of human ALR sulfhydryl oxidase, primary screen, biochemical, H2O2 detection, HRP-luminol luminescence, single point; inhibition, % (concentration not given with the values); purified ALR, DTT oxidation; 3.8% of 290,000 active; FAD-linked sulfhydryl oxidase ALR (Homo sapiens), P55789; AID 485317, 2010;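 active means mean replicate inhibition above about 79%, with every replicate also reaching it, limit read from the data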
# Target sequence (P55789 whole entry, looked up): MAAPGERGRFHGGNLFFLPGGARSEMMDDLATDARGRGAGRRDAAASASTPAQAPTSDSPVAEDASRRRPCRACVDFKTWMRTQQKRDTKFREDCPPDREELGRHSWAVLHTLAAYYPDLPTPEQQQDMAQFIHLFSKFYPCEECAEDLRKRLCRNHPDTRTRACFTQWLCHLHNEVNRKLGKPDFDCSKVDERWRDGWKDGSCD
# Hits are given with their value; – = inactive; · = not tested or not shown. Shown is part of a subset that was picked to be rich in hits.
SMILES,PDI turbidity,CendR NRP1 mod,ERp5 block,PglD DTNB,ARNT-TACC3 inh,ALR H2O2 inh
O=C(Nc1nnc(SCc2ccc(F)cc2)s1)C1=COCCO1,–,–,–,–,–,·
O=C1CN(S(=O)(=O)c2ccccc2)C[C@@H]2[C@H](c3ccc(C4=CCCC4)cc3)[C@@H](CO)N12,·,·,–,·,·,·
C=CCn1nc([N+](=O)[O-])nc1Sc1cccc2cccnc12,–,–,·,·,73.7,–
CCOC(=O)c1ccc(CC(=O)c2oc3cc(O)ccc3c2C)o1,–,–,–,–,–,90
CSc1ccc(-c2cc3c(c4c2ccn4C)C2CCC3C2)cc1 (centres undefined),·,25.2,–,–,·,·
COc1ccccc1Nc1nn2c(=O)c3ccc(C(=O)N4CCC(C)CC4)cc3nc2s1,–,24.6,–,–,–,–
CN(Cc1nc(-c2cccnc2)no1)S(=O)(=O)c1ccccc1,–,–,·,–,–,·
Nc1nc(-c2ccc3ccccc3c2)cs1,–,–,–,·,–,97.7
COC(=O)c1ccccc1OCC(=O)N1CCN(c2ccc(OC)cc2)CC1,–,–,·,–,–,88.5
CCCC#Cc1ccc2c(c1)O[C@@H](CN(C)Cc1cccnc1)[C@@H](C)CN([C@@H](C)CO)S2(=O)=O,·,·,–,–,–,·
c1ccc(-c2nc3ccccc3nc2N2CCOCC2)cc1,–,–,·,–,–,·
Nc1ccccc1NC1=CC(=O)CC(c2ccco2)C1 (centres undefined),–,–,·,–,–,84
Cc1ccc(S(=O)(=O)N(C)C[C@H]2Oc3ccc(NC(=O)CCCN(C)C)cc3CC(=O)N([C@H](C)CO)C[C@H]2C)cc1,·,·,–,–,–,·
COc1cc(/C=N/Nc2nc(N3CCCC3)nc(N3CCCC3)n2)ccc1O,–,–,·,–,–,99
COc1ccc(NCc2nnc(SCC(=O)Nc3ccccc3)n2C)cc1,–,–,–,–,·,94
CN(C)c1ccc(/C=N/Nc2ccc(-n3ccnc3)nn2)cc1,–,–,·,–,–,93.7
N#Cc1c(SCC(=O)Nc2nccs2)sc2c(O)cc(=O)[nH]c12,–,–,–,–,·,99
CS(=O)(=O)Nc1ccc2c(c1)[C@@H]1C[C@@H](CC(=O)NC3CCCC3)O[C@@H](CO)[C@@H]1O2,·,·,–,–,–,·
CNc1nnc(-c2ccc(N(C)C)cc2)s1,–,–,·,–,–,99.5
C[C@@H]1CN([C@H](C)CO)C(=O)Cc2cc(NC(=O)Nc3cccc4ccccc34)ccc2O[C@@H]1CN(C)C(=O)Nc1ccc2c(c1)OCO2,·,·,–,–,·,·
C[C@H]1CN([C@@H](C)CO)C(=O)c2cc(NC(=O)C3CCCCC3)ccc2O[C@@H]1CN(C)C(=O)Nc1cccc2ccccc12,·,·,–,–,–,·
O=C(O)CN1C(=O)/C(=C\c2cn(-c3ccccc3)nc2-c2ccccc2)SC1=S,–,–,·,–,46,–
Nc1nc(-c2ccc(-c3ccccc3)cc2)cs1,–,–,–,·,–,99.3
Cc1cc(C)n(CCc2nc(-c3ccc(C)o3)cs2)n1,–,–,·,–,–,95
Cc1c(N=Cc2ccccn2)c(=O)n(-c2ccccc2)n1C,–,–,·,–,–,98.5
SMILES,PDI turbidity,CendR NRP1 mod,ERp5 block,PglD DTNB,ARNT-TACC3 inh,ALR H2O2 inh
COc1ccc2[nH]c(C)c(-c3csc(N)n3)c2c1,–,–,–,–,–,98.7
CCC(=O)N1[C@@H](CO)[C@@H](c2ccc(-c3ccc(F)cc3)cc2)C12CN(C(C)=O)C2,·,·,–,·,·,·
O=[N+]([O-])c1cccc(C(=Nc2ccccc2)NO)c1,–,–,·,–,–,–
Cc1ccc2oc(=O)c(/C=C(\O)c3cccs3)nc2c1,–,–,·,·,–,–
CCN(CC)c1ccc(CC(=O)NC(C)Cc2ccccc2)cc1 (centres undefined),–,–,·,–,–,100.1
Cc1[nH]n(-c2ccccc2)c(=O)c1C(c1cccc([N+](=O)[O-])c1)c1c(C)[nH]n(-c2ccccc2)c1=O,–,–,–,·,·,–
CC(=O)N(C)C[C@H]1Oc2ncc(-c3ccccc3F)cc2C(=O)N([C@@H](C)CO)C[C@H]1C,·,·,–,–,–,·
COc1cccc(CNc2ccc(S(N)(=O)=O)cc2)c1OC,–,–,·,–,–,–
C[C@@H]1CN([C@H](C)CO)C(=O)c2cccc(N(C)C)c2O[C@@H]1CN(C)Cc1ccc(Oc2ccccc2)cc1,·,·,–,–,·,·
N#Cc1c(NC(=O)c2cccc(S(=O)(=O)Nc3ccc(C(=O)O)cc3)c2)sc2c1CCCC2,–,–,–,·,–,89
COc1ccc(C(O)c2nc(-c3ccc4ccccc4c3)cs2)cc1 (centres undefined),–,33.0,–,–,·,·
CNC[C@@H]1Oc2c(NS(=O)(=O)c3cccs3)cccc2C(=O)N([C@H](C)CO)C[C@@H]1C,·,·,–,–,–,·
O=C(NCC(=O)N1CCC(Cc2ccccc2)CC1)c1ccccc1F,–,32.3,–,–,·,·
O=C(O)C1=C(C2CCCCC2)C(=O)c2ccccc21,–,–,–,·,–,·
CCCC(=O)Nc1ccc2c(c1)OC[C@@H](C)N(C(=O)C1CCCC1)C[C@@H](C)[C@H](OC)CN(C)C2=O,·,·,–,–,–,·
COc1ccc(NC2CCCN(C(=O)c3oc(C)cc3C)C2)cc1OC (centres undefined),–,–,–,–,–,100
CCN(CC)CCCNC(=O)c1cc(-c2ccc(Cl)cc2)on1,–,–,·,–,·,–
CCC(CC)NC(=O)c1ccc2nc[nH]c2c1,–,29.2,·,–,–,·
COc1ccc(S(=O)(=O)N2Cc3ccccc3CC2C(=O)Nc2ccc(O)cc2)cc1OC (centres undefined),–,–,–,–,–,95.3
C[C@H]1CCCCO[C@@H](CN(C)S(=O)(=O)c2ccc(Cl)cc2)[C@@H](C)CN([C@@H](C)CO)C(=O)c2cc(NS(=O)(=O)c3ccc(F)cc3)ccc2O1,·,·,–,–,–,·
CCn1c(N)c(C(=O)NCCOC)sc1=S,–,–,·,–,–,100
Cc1ccccc1C([O-])=Nc1ccc[n+](-c2nc3ccccc3nc2NS(=O)(=O)c2ccccc2)c1,·,·,·,·,·,89.0
